From the supplement of paper PMC8285479
Where a name gives a salt, the structure may show the parent alone. ± gives the standard deviation of the averaged measurements. In all, about 1,900 compounds were measured (“normalised cell viability (NPI; 0 = phenylarsine oxide control, 1 = DMSO control)”: median about 1, lowest 2% from about 0.039 on). Shown is part of a subset that was picked to be rich in the lowest values.

Test system: NCI-H1944
Experiment: normalised cell viability (NPI; 0 = phenylarsine oxide control, 1 = DMSO control) (fraction of DMSO control); NCI-H1944 is a non-small cell lung cancer line; higher = more viable cells (less compound toxicity)
Conditions: 6 days
[1] = glucocorticoid arm: hydrocortisone 2.75 uM co-treatment, compound 1 µM
[2] = glucocorticoid arm: hydrocortisone 2.75 uM co-treatment, compound 5 µM
[3] = glucocorticoid arm: hydrocortisone 2.75 uM pre-treated 2 days and continued, compound 1 µM
[4] = glucocorticoid arm: hydrocortisone 2.75 uM pre-treated 2 days and continued, compound 5 µM
[5] = glucocorticoid arm: vehicle, compound 1 µM
[6] = glucocorticoid arm: vehicle, compound 5 µM
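Further: CTB read-out in 384-well plates, triplicate wells, NPI normalised per plate against 1 µM phenylarsine oxide (0) and 0.1% DMSO (1) controls.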

| Compound | normalised cell viability [1] | normalised cell viability [2] | normalised cell viability [3] | normalised cell viability [4] | normalised cell viability [5] | normalised cell viability [6] |
| --- | --- | --- | --- | --- | --- | --- |
| CN1CCN(c2ccc([N+](=O)[O-])c3no[n+]([O-])c23)CC1 | 0.984 ± 0.015 | 1.04 ± 0.011 | 0.993 ± 0.0076 | 1.01 ± 0.01 | 0.984 ± 0.011 | 0.988 ± 0.01 |
| O=C(N[C@H]1CN2CCC1CC2)c1ccc(Cl)cc1 | 1.02 ± 0.01 | 1.01 ± 0.022 | 1.023 ± 0.0058 | 1.02 ± 0.015 | 0.998 ± 0.0035 | 1.013 ± 0.0058 |
| O=c1[nH]c2ccc(Cl)cc2c(N[C@@H]2CN3CCC2CC3)c1-c1nc2ccccc2[nH]1 | 0.43 ± 0.0081 | 0.0244 ± 0.0034 | 0.717 ± 0.02 | 0.0576 ± 0.015 | 0.0195 ± 0.0053 | 0.00294 ± 0.0014 |
| C[C@@]12N[C@@H](Cc3ccccc31)c1ccccc12 [(-)-MK 801 Maleate] | 1.023 ± 0.0058 | 1.02 | 1.02 ± 0.011 | 1.03 ± 0.015 | 1.01 | 1.01 |
| C[C@@]12N[C@@H](Cc3ccccc31)c1ccccc12 [(-)-MK-801 hydrogen maleate] | 1.01 ± 0.01 | 1.02 ± 0.026 | 1.013 ± 0.0058 | 1.05 ± 0.094 | 0.992 ± 0.0092 | 1 ± 0.017 |
| CC1Cc2cc3c(cc2C(c2ccc(N)cc2)=NN1)OCO3 (configuration not stated) | 1.01 ± 0.01 | 1.02 ± 0.021 | 1.01 | 1.01 ± 0.037 | 0.9943 ± 0.0035 | 0.9943 ± 0.006 |
| COc1ccc2c(c1)[C@@]13CCCC[C@H]1[C@@H](C2)NCC3 [3-Methoxymorphinan hydrochloride] | 1.013 ± 0.0058 | 0.989 ± 0.03 | 1.02 ± 0.015 | 1.06 ± 0.058 | 1.003 ± 0.0058 | 1.01 ± 0.01 |
| O=C(O)[C@@H]1[C@H](C(=O)O)[C@H]2CC[C@@H]1O2 [Endothall] | 1.01 ± 0.01 | 1.05 ± 0.01 | 1.007 ± 0.0058 | 1.07 ± 0.015 | 0.9967 ± 0.0025 | 1.007 ± 0.0058 |
| CC1(C(=O)O)C2CCC(O2)C1(C)C(=O)O (configuration not stated) [Cantharidic Acid] | 0.983 ± 0.016 | 0.0223 ± 0.0017 | 1.06 ± 0.015 | 0.137 ± 0.087 | 0.965 ± 0.025 | 0.0108 ± 0.0036 |
| C[C@@H]1O[C@H](C[N+](C)(C)C)C[C@H]1O (racemic) [(±)-Muscarine chloride] | 1.02 ± 0.011 | 1.03 ± 0.035 | 1.01 ± 0.015 | 1.05 ± 0.085 | 0.9963 ± 0.0047 | 1 ± 0.014 |
| OC1CCCCC1N1CCC(c2ccccc2)CC1 (racemic) [(±)-Vesamicol hydrochloride] | 0.9747 ± 0.0049 | 0.91 ± 0.021 | 0.875 ± 0.21 | 0.978 ± 0.022 | 0.9897 ± 0.0025 | 0.9897 ± 0.0076 |
| CC[C@@]1(O)C(=O)OCc2c1cc1n(c2=O)Cc2cc3ccccc3nc2-1 [(S)-(+)-Camptothecin] | 0.066 ± 0.014 | 0.00107 ± 0.0017 | 0.328 ± 0.025 | 0.0202 ± 0.0036 | 0.0279 ± 0.0022 | -0.000721 ± 0.0022 |
| Cc1ccccc1-n1c(Cn2cnc3c(N)ncnc32)nc2cccc(C)c2c1=O | 1.003 ± 0.0058 | 1.02 ± 0.028 | 1 ± 0.015 | 1.02 ± 0.031 | 1 ± 0.017 | 1.01 ± 0.011 |
| C=CCN1CC[C@]23CCCC[C@H]2[C@H]1Cc1ccc(O)cc13 [Levallorphan tartrate] | 1 ± 0.0089 | 1 ± 0.023 | 1.003 ± 0.0058 | 1.06 ± 0.064 | 0.9917 ± 0.0025 | 0.863 ± 0.23 |
| N=C(NCCC[C@H](N)C(=O)O)N[N+](=O)[O-] [NG-Nitro-L-arginine] | 1.003 ± 0.0058 | 1.01 ± 0.022 | 1.01 ± 0.017 | 0.86 ± 0.24 | 1 ± 0.012 | 1.001 ± 0.0085 |
| C=CCN1CCc2cccc3c2[C@H]1Cc1ccc(O)c(O)c1-3 [R(-)-N-Allylnorapomorphine hydrobromide] | 0.992 ± 0.0052 | 0.949 ± 0.0089 | 0.988 ± 0.011 | 0.968 ± 0.02 | 0.9917 ± 0.0042 | 0.9757 ± 0.0015 |

| Compound | normalised cell viability [1] | normalised cell viability [2] | normalised cell viability [3] | normalised cell viability [4] | normalised cell viability [5] | normalised cell viability [6] |
| --- | --- | --- | --- | --- | --- | --- |
| CNc1ccc2oc(C[C@H]3O[C@@]4(CC[C@H]3C)O[C@H]([C@H](C)C(=O)c3ccc[nH]3)[C@H](C)C[C@H]4C)nc2c1C(=O)O [Calcimycin] | 0.909 ± 0.018 | 0.0265 ± 0.002 | 1.01 ± 0.013 | 0.0205 ± 0.0037 | 0.91 ± 0.036 | 0.0377 ± 0.014 |
| NC(CCCCCP(=O)(O)O)C(=O)O (racemic) [(±)-2-Amino-7-phosphonoheptanoic acid] | 0.98 ± 0.012 | 0.9763 ± 0.0025 | 0.9903 ± 0.005 | 0.97 ± 0.013 | 0.9873 ± 0.004 | 0.972 ± 0.0072 |
| COc1cc(C(O)CN)ccc1O (racemic) [(±)-Normetanephrine hydrochloride] | 0.9973 ± 0.0025 | 1.01 ± 0.021 | 1.01 ± 0.01 | 0.867 ± 0.27 | 0.9953 ± 0.0045 | 1 ± 0.016 |
| C[C@H]1OC[C@@H](C[N+](C)(C)C)O1 [(+)-cis-Dioxolane] | 1.017 ± 0.0058 | 1.02 ± 0.01 | 1 ± 0.018 | 1.04 ± 0.081 | 1.01 ± 0.01 | 1.006 ± 0.0063 |
| COc1ccc2c3c1O[C@H]1C(=O)CC[C@@]4(O)C(C2)N(CC2CC2)CCC314 (some centres not stated) [3-Methoxynaltrexone hydrochloride] | 0.9917 ± 0.0068 | 0.99 ± 0.018 | 0.985 ± 0.013 | 1.02 ± 0.07 | 0.9977 ± 0.0025 | 0.998 ± 0.013 |
| c1ccc(C2(c3ccccc3)CC2C2=NCCN2)cc1 (configuration not stated) [Cibenzoline succinate] | 0.992 ± 0.013 | 0.994 ± 0.027 | 1.003 ± 0.0058 | 1.02 ± 0.078 | 1.007 ± 0.0058 | 1.01 ± 0.01 |
| CN1CCCCC1Cn1cc(C(=O)c2cc([N+](=O)[O-])ccc2I)c2ccccc21 (configuration not stated) | 1.02 ± 0.015 | 0.99 ± 0.026 | 1.04 ± 0.01 | 1.01 ± 0.029 | 1.013 ± 0.0058 | 1.001 ± 0.0081 |
| CCCN1CC[C@@H]2c3cc(O)ccc3CC[C@@H]21 (racemic) [cis(+/-)-8-OH-PBZI hydrobromide] | 0.993 ± 0.011 | 0.975 ± 0.021 | 1.01 | 1.02 ± 0.092 | 0.9937 ± 0.0071 | 1.007 ± 0.0058 |
| C[C@H]1CNCCc2ccc(Cl)cc21 [Lorcaserin HCl] | 1.003 ± 0.0064 | 1.02 ± 0.029 | 1 ± 0.019 | 1.02 ± 0.029 | 1.003 ± 0.0061 | 0.998 ± 0.0035 |
| N[C@@H](Cn1ccc(=O)[nH]c1=O)C(=O)O [S(-)-Willardiine] | 1.007 ± 0.0058 | 1.023 ± 0.0058 | 0.847 ± 0.28 | 1.02 ± 0.015 | 1.002 ± 0.007 | 1.007 ± 0.0058 |
| c1ccc2c(c1)[I+]c1ccccc1-2 [Diphenyleneiodonium chloride] | 0.45 ± 0.015 | 0.0556 ± 0.0019 | 0.649 ± 0.014 | 0.0883 ± 0.044 | 0.232 ± 0.015 | 0.00555 ± 0.0077 |
| CN1CC[C@]2(CCN3CCc4c(oc5ccccc45)[C@@H]3C2)N(C)C1=O | 1.003 ± 0.0058 | 0.974 ± 0.015 | 1.01 | 0.889 ± 0.24 | 1.013 ± 0.0058 | 1.02 ± 0.015 |
| CCN(CC)C(=O)N[C@H]1C[C@@H]2c3cccc4[nH]cc(c34)C[C@H]2N(C)C1 [S(+)-Terguride] | 0.989 ± 0.011 | 1.01 ± 0.02 | 0.79 ± 0.37 | 0.996 ± 0.016 | 0.9953 ± 0.0015 | 0.993 ± 0.0056 |
| Cc1c(C(=O)c2cccc3ccccc23)c2cccc3c2n1[C@H](CN1CCOCC1)CO3 [( R)-(+)-WIN 55,212-2 mesylate] | 1.004 ± 0.01 | 0.0209 ± 0.0039 | 1.01 ± 0.029 | 0.016 ± 0.002 | 1.013 ± 0.0058 | 0.00693 ± 0.00096 |
| CCCn1c(C)c(C(=O)c2cccc3ccccc23)c2ccccc21 | 1.001 ± 0.0083 | 1.03 ± 0.023 | 1.007 ± 0.0058 | 1.06 ± 0.09 | 0.9977 ± 0.004 | 1.01 ± 0.023 |
| CCC(=O)CCCCC[C@@H]1NC(=O)[C@H]2CCCCN2C(=O)[C@H]([C@@H](C)CC)NC(=O)[C@H](Cc2cn(OC)c3ccccc23)NC1=O [Apicidin] | 0.387 ± 0.16 | 0.954 ± 0.041 | 0.644 ± 0.15 | 0.983 ± 0.03 | 0.0476 ± 0.028 | 0.96 ± 0.022 |
